Drawing on the supplement of paper PMC6555819, this text covers PBM binding z-score for 7 sequences.

What all share (assay): PBM binding z-score (relative to random genomic background probes); higher = stronger binding; sequences stand for … in GC…GCGATTGACAGCGTAGAATGAAGG
For experiment [1], the system named is FXR:RXRa (NR concentration 270 nM, RXRa partner concentration 90 nM). In short, it runs like this:
(§1)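 Ligand-free nuclear receptor dimers were bound for 1 h to custom Agilent 4×180K protein-binding microarrays. Detection used antibodies against each partner (one per run). Binding z-scores rest on regression-normalized fluorescence, with random background probes as the reference.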

Experiment [2] relates to LXRa:RXRa (NR concentration 270 nM, RXRa partner concentration 90 nM). Put shortly:
as §1

The subject of experiment [3] is LXRa homodimer (NR concentration 270 nM). In short, it runs like this:
as §1

Experiment [4] concerns LXRb:RXRa (NR concentration 270 nM, RXRa partner concentration 90 nM). In short, it runs like this:
as §1

The subject of experiment [5] is LXRb homodimer (NR concentration 270 nM). In short, it runs like this: as §1
Experiment [6] deals with PPARa:RXRa (NR concentration 270 nM, RXRa partner concentration 90 nM). In short, it runs like this: as §1
The test system of experiment [7] is PPARg:RXRa (NR concentration 180 nM, RXRa partner concentration 90 nM). Put shortly:
as §1

For experiment [8], the system named is PPARg:RXRa 270nM:90nM, anti-RXR (NR concentration 270 nM, RXRa partner concentration 90 nM). In short, it runs like this: as §1
In experiment [9] the test system is PPARg:RXRa 30nM:10nM, anti-RXR (NR concentration 30 nM, RXRa partner concentration 10 nM). In short, it runs like this: as §1
Experiment [10] deals with PPARg:RXRa 90nM:30nM, anti-RXR (NR concentration 90 nM, RXRa partner concentration 30 nM). Put shortly:
as §1

Experiment [11] concerns PPARg:RXRa DBDmut IVT, anti-RXR (DBD mutation: RXRa K156A/R161A, NR concentration 270 nM, RXRa partner concentration 90 nM). Put shortly: as §1
In experiment [12] the test system is PPARg:RXRa IVT, anti-PPARg (NR concentration 270 nM, RXRa partner concentration 90 nM). Put shortly: as §1
Experiment [13] has as its system PPARg DBDmut:RXRa IVT, anti-PPARg (DBD mutation: PPARg1 K132A/R137A, NR concentration 270 nM, RXRa partner concentration 90 nM). In short, it runs like this: as §1
The subject of experiment [14] is PPARg DBDmut IVT, anti-PPARg (DBD mutation: PPARg1 K132A/R137A, NR concentration 270 nM). In short, it runs like this:
as §1

For experiment [15], the system named is PPARg homodimer (NR concentration 180 nM). In short, it runs like this:
as §1

The subject of experiment [16] is PXR:RXRa (NR concentration 270 nM, RXRa partner concentration 90 nM). Put shortly:
as §1

Experiment [17] relates to PXR homodimer (NR concentration 270 nM). In short, it runs like this: as §1
Experiment [18] has as its system RARa:RXR (NR concentration 270 nM, RXRa partner concentration 90 nM). In short, it runs like this: as §1
The test system of experiment [19] is RARa homodimer (NR concentration 270 nM). Put shortly:
as §1

Experiment [20] has as its system RARb:RXRa (NR concentration 270 nM, RXRa partner concentration 90 nM). Put shortly:
as §1

Regarding TCATATAGGTAAAGGGGAAAGTCGAACGATATGA, the PBM binding z-score was 0.639 in experiment [1]; 0.796 in experiment [2]; -0.0838 in experiment [3]; 0.901 in experiment [4]; 0.0683 in experiment [5]; 2.18 in experiment [6]. In addition, the PBM binding z-score stood at 2.99 in [7]; 4.18 in experiment [8]; 4.55 in [9]; 4.52 in experiment [10]; 4.16 in experiment [11]; 2.85 in [12]. In addition, the PBM binding z-score turned out to be 1.41 in experiment [13]; 1.19 in experiment [14]; 0.621 in experiment [15]; 0.551 in experiment [16]; 0.506 in experiment [17]; 0.562 in [18]. Also, the values for the PBM binding z-score in experiment [19] and in experiment [20] were 0.996 and 0.83, respectively.
With ATCTCTAGGTAAAGCTCAGTGAAAGATCGATAGA, the PBM binding z-score was 0.281 in experiment [1]; 0.0459 in experiment [2]; -0.107 in experiment [3]; -0.256 in experiment [4]; 0.358 in [5]; 0.297 in experiment [6]. Moreover, the PBM binding z-score in experiment [7] was 0.103; in experiment [8], 0.333; in [9] it was 0.3; in [10], 0.095; in experiment [11], 2.67; in [12], 1.38. In addition, the PBM binding z-score in experiment [13] is 0.778; in [14], 0.893; in [15] it was 0.544; in experiment [16], -0.131; in [17], 0.14; in experiment [18], 0.258. The PBM binding z-score in [19] was found to be 0.432; in experiment [20], 0.0103.
Regarding CCGACTGGGGCAAGGTTACCATTACGCACAGCCA, the PBM binding z-score in experiment [1] is 0.0277; in experiment [2] it was 0.227; in experiment [3] it was -0.221; in experiment [4] it was 0.492; in [5], -0.9; in [6] it was 1.75. In addition, the PBM binding z-score was 2.79 in [7]; 3.17 in experiment [8]; 0.732 in [9]; 2.4 in [10]; 2.66 in experiment [11]; 3.49 in experiment [12]. Besides, the PBM binding z-score in experiment [13] was -0.296; in [14], -0.507; in experiment [15], 0.706; in experiment [16], 0.214; in experiment [17], -0.376; in experiment [18], 0.792. Moreover, the PBM binding z-score in [19] worked out at 0.0733; in experiment [20], 1.56.
Turning to GCTTGTAGTTCAAGGTTAAGAAAGACTAAGCTAA, the PBM binding z-score in experiment [1] was 1.52; in experiment [2], 2.43; in experiment [3], 0.162; in [4], 1.53; in experiment [5] it was -0.369; in [6] it was 2.55. For the same sequence, the PBM binding z-score in experiment [7] was 0.724; in experiment [8], 2.09; in [9], 0.473; in experiment [10], 1.18; in experiment [11], -0.00904; in [12] it was 0.825. Besides, the PBM binding z-score in [13] came out at 0.1; in [14], 0.576; in experiment [15] it was 0.358; in [16], 1.71; in experiment [17], 0.883; in experiment [18], 1.74. Besides, the PBM binding z-score in experiment [19] was found to be 0.195; in [20] it was 2.61.
For TCTTCTAGATCAAGCAGGTTAAGAAAGCCTGAGT, the PBM binding z-score in experiment [1] is 0.122; in [2], 0.597; in experiment [3] it was -0.208; in experiment [4] it was 0.619; in experiment [5], -0.0275; in [6], 0.769. Also, the PBM binding z-score in [7] is -0.479; in experiment [8], 1.7; in experiment [9], 3.16; in experiment [10] it was 2.53; in [11] it was 1.76; in experiment [12], 0.683. Also, the PBM binding z-score in [13] was found to be 0.767; in [14], 0.698; in experiment [15], 0.504; in experiment [16], 0.69; in experiment [17], 0.108; in experiment [18], 0.523. Moreover, the PBM binding z-score in experiment [19] is -0.00815; in experiment [20], 0.276.
As for GATTGTAGATCAAGGTTAAGAAAGACTAAGCTAA, the PBM binding z-score was -0.0604 in experiment [1]; 0.349 in experiment [2]; -0.364 in [3]; 0.458 in experiment [4]; -0.63 in experiment [5]; 1.72 in [6]. For the same sequence, the PBM binding z-score in experiment [7] amounted to 1.47; in [8], 2.51; in [9], 0.605; in experiment [10], 2.28; in experiment [11] it was 1.55; in experiment [12] it was 1.67. Further, the PBM binding z-score in [13] is -0.436; in experiment [14], -0.166; in experiment [15], -0.088; in [16], 0.443; in [17], -0.271; in experiment [18] it was 0.732. Besides, the figures for the PBM binding z-score in [19] and in experiment [20] were -0.134 and 0.406, respectively.
Consider TGAATGAGTTTAAAGATCAGGGAACGTGGCGTCG, for which the PBM binding z-score in experiment [1] is -0.0413; in [2], 0.111; in experiment [3], -0.578; in [4], -0.0738; in [5], 0.209; in [6] it was 0.791. Besides, the PBM binding z-score in experiment [7] was 0.824; in [8] it was 1.77; in experiment [9] it was 1.35; in experiment [10], 1.46; in experiment [11] it was -0.728; in experiment [12], -0.0345. In addition, the PBM binding z-score was 0.667 in experiment [13]; -0.281 in experiment [14]; 0.122 in experiment [15]; 0.802 in [16]; 0.782 in experiment [17]; 0.485 in experiment [18]. In addition, the PBM binding z-score came to 0.41 in experiment [19] and 0.682 in experiment [20].
